Source: PubChem BioAssay
Many of the other results were omitted from the sample, so hits are more common in it than they were.
DUX4 txn inh: blocks DUX4-driven transcriptional activation; 293T-iDUX4 ZSCAN4-Gaussia luciferase reporter, 24 h; active compounds read low; activity change, negative = inhibition, % (concentration not given with the values); hit rate 0.8% among 37,000; AID 1224904;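 active = mean inhibition of at least 10% in the main channel, exceeding the control channel by a set limit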
Large screens that a line does not name were inactive.

COc1ccc2c3c([nH]c2c1)[C@@H](CO)N(Cc1ccc(Cl)cc1)CC31CCN(C(=O)CN(C)C)CC1	none
CN(C)C(=O)C[C@@H]1CC[C@@H]2[C@@H](COc3ccc(NC(=O)C4CCCCC4)cc3C(=O)N2C)O1	none
COc1ccc2c3c([nH]c2c1)[C@@H](CO)N(C(=O)c1ccccn1)CC31CCN(C(=O)C2CC2)CC1	none
C/C=C/c1ccc(C2[C@@H]3CN(C(=O)Cc4ccncc4)C[C@H]2N3)cc1 (stereo partly drawn)	none
C/C=C/c1ccc([C@H]2[C@H](CO)N3C(=O)CN(S(=O)(=O)c4cccc(F)c4)C[C@@H]23)cc1	none
CCS(=O)(=O)N1CC2(CN(Cc3ccc4c(c3)OCO4)[C@@H](CO)c3[nH]c4cc(OC)ccc4c32)C1	none
O=C([C@@H]1N[C@@H]2c3ccc(-c4ccccc4F)c(=O)n3C[C@@H]2[C@H]1CO)N1CCc2ccccc2C1	none
COc1ccc2c3c([nH]c2c1)[C@H](CO)N(Cc1cccc(Cl)c1)CC31CCN(C(C)=O)CC1	DUX4 txn inh -66.6
C[C@@H]1CN([C@@H](C)CO)C(=O)c2ccccc2-c2ccccc2CO[C@@H]1CN(C)Cc1ccc(F)cc1	none
CCCC#Cc1ccc([C@@H]2[C@@H](C#N)N(C(=O)C3CCCCC3)[C@@H]2CO)cc1	none
COc1ccccc1C#Cc1ccc2c(c1)[C@H]1[C@H](CCN1C(=O)CN1CCOCC1)[C@H](CO)N2	DUX4 txn inh -21
O=C(C[C@@H]1C[C@H]2c3cc(NC(=O)Nc4ccc(C(F)(F)F)cc4)ccc3O[C@H]2[C@H](CO)O1)NCc1ccc2c(c1)OCO2	DUX4 txn inh -47
C[C@H]1CN([C@@H](C)CO)C(=O)c2ccccc2-c2ccccc2CO[C@@H]1CN(C)Cc1cccc(F)c1	none
COc1ccccc1C#Cc1ccc([C@H]2[C@H]3CN(S(C)(=O)=O)CCCCN3[C@H]2CO)cc1	none
COc1ccc2c3c([nH]c2c1)[C@H](CO)N(Cc1ccccc1F)CC31CCN(S(C)(=O)=O)CC1	none
O=C(C[C@@H]1C=C[C@H](NC(=O)CC2CC2)[C@H](CO)O1)NCC(F)(F)F	none
O=C(C[C@@H]1CC[C@H]2[C@@H](COC[C@@H](O)CN2C(=O)c2ccccc2)O1)NC1Cc2ccccc2C1	none
Cc1cccc(-c2ccc([C@@H]3[C@H]4CN(CCC(F)(F)F)CCCCN4[C@H]3CO)cc2)c1	DUX4 txn inh -31
CN1CCCCN2[C@H](CO)[C@H](c3ccc(C#CC4(O)CCCC4)cc3)[C@@H]2C1	none
Cn1cnc(S(=O)(=O)N2CCCCN3[C@H](CO)[C@@H](c4ccc(-c5cccc(F)c5)cc4)[C@H]3C2)c1	none
C[C@@H]1CN([C@@H](C)CO)C(=O)c2ccccc2-c2ccccc2CO[C@@H]1CN(C)Cc1ccc(Cl)c(Cl)c1	DUX4 txn inh -31
O=C(C[C@@H]1C[C@H]2c3cc(NC(=O)Nc4ccc(C(F)(F)F)cc4)ccc3O[C@H]2[C@H](CO)O1)NCc1ccc(Cl)cc1	DUX4 txn inh -37
COc1ccc(CN2CC3(C2)CN(Cc2ccc4c(c2)OCO4)[C@H](CO)c2[nH]c4cc(OC)ccc4c23)cc1	DUX4 txn inh -57.8
COc1ccccc1C#Cc1ccc2c(c1)[C@@H]1[C@@H](CCN1C(=O)c1cccc(F)c1)[C@H](CO)N2	none
O=C(Cc1ccccc1)N1CC[C@@H]2[C@@H](CO)Nc3ccc(-c4cccc(F)c4)cc3[C@@H]21	none
CN(C)C(=O)c1ccc(-c2ccc([C@@H]3[C@H](CO)N4CCCCN(CCC(F)(F)F)C[C@@H]34)cc2)cc1	none
COc1ccccc1NC(=O)N(C)C[C@@H]1OCc2ccccc2-c2c(n(C)c3ccccc23)C(=O)N([C@H](C)CO)C[C@H]1C	none
COc1ccc2c3c(n(C)c2c1)[C@@H](CO)N(C(=O)c1ccccc1)CC31CN(C(C)=O)C1	none
COCC(=O)N1CCC2(CC1)CN(Cc1ccccc1Cl)[C@H](CO)c1[nH]c3cc(OC)ccc3c12	none
C[C@H](CO)N1C[C@H](C)[C@@H](CN(C)Cc2ccc(C(=O)O)cc2)Oc2ccc(NS(=O)(=O)c3cccs3)cc2C1=O	none
C[C@@H]1CN([C@@H](C)CO)C(=O)c2ccccc2-c2ccccc2CO[C@@H]1CN(C)Cc1ccc(-c2ccccc2)cc1	DUX4 txn inh -29
Cc1ccc(S(=O)(=O)N2[C@@H]3CNC[C@H]2C3c2ccc(-c3ccc(C#N)cc3)cc2)cc1 (stereo partly drawn)	none
Cc1ccc(-c2ccc(C3[C@@H]4CN(Cc5ccccc5)C[C@H]3N4)cc2)cc1 (stereo partly drawn)	none
C[C@@H]1CN([C@@H](C)CO)C(=O)CCCn2cc(nn2)CO[C@H]1CN(C)Cc1ccc(C(F)(F)F)cc1	none
COc1cccc(-c2ccc3c(c2)[C@@H]2[C@@H](CCN2C(=O)CN(C)C)[C@H](CO)N3C)c1	none
CO[C@H](CN(C)C(=O)c1ccc2c(c1)OCO2)[C@H](C)CN([C@H](C)CO)S(=O)(=O)c1ccc(F)cc1	none
C[C@H](CO)N1C[C@H](C)[C@H](CN(C)Cc2ccc(-c3ccccc3)cc2)OCc2ccccc2-c2ccccc2C1=O	none
